The source of these data is PubChem BioAssay (Tox21).

Molecules are shown by their SMILES. A number with no mark means an inactive call. Records with an inconclusive call do not appear. Active and inactive are the calls of the source. Unless noted, the call rests on the fitted dose curve; in most records, active means well fitted curve in the direction sought with a large enough effect in the repeat runs; inconclusive means weak or mixed curves; inactive means no such curve, though single readings can be large; an effect the other way counts as inactive or inconclusive.

The target in test [1] is Luciferin 4-monooxygenase (Photinus pyralis) (UniProt P08659). In words: qHTS assay to identify small molecule inhibitors of firefly luciferase (AID 1224835). Further: nearly all actives have a fitted effect of over 25% in size. Further: potency means the concentration at half of the fitted maximal effect. In outline: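 Biochemical qHTS: compounds run as interplate titrations against purified firefly enzyme, with D-luciferin and ATP each at its KM concentration. Light output recorded by CCD imaging.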
Sequence of Luciferin 4-monooxygenase (Photinus pyralis) (P08659 whole entry, looked up): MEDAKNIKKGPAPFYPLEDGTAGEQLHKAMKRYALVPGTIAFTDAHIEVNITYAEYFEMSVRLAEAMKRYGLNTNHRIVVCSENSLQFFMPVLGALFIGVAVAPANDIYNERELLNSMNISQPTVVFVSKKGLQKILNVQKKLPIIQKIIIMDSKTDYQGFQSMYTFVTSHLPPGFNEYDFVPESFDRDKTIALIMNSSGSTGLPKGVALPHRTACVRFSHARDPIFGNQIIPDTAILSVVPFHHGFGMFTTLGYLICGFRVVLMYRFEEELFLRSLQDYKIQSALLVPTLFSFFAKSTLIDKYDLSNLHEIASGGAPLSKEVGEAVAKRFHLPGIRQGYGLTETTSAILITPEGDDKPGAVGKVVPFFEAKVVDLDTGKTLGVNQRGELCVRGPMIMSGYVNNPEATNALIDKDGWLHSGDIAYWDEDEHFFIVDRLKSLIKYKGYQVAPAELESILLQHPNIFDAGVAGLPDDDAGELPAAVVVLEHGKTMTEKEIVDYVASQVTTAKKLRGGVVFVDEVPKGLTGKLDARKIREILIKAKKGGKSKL
In general terms: In qHTS, concentration-response curves come from the screen itself.

Test [2] can be described thus: qHTS assay to identify small molecule agonists of the constitutive androstane receptor (CAR) signaling pathway - cell viability counter screen (AID 1224836). Further: nearly all actives have a fitted effect of over 45% in size. Further: potency means the concentration at half of the fitted maximal effect. The procedure, abridged: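 23 h treatment, 37 C, 5% CO2. Cell line: HepG2 stably expressing hCAR with a CYP2B6-2.2kb construct. Co-treatment: PK11195, 0.75 uM final. Read-out: CellTiter-Fluor fluorescence intensity.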

Test [3] in a line: qHTS assay to identify small molecule antagonists of the constitutive androstane receptor (CAR) signaling pathway - cell viability counter screen (AID 1224837). Further: nearly all actives have a fitted effect of over 45% in size. Further: potency means the concentration at half of the fitted maximal effect. In outline: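 Counter screen run in HepG2-CYP2B6-hCAR cells: 4 hr settle, compound titration (15 concentrations) with 50 nM CITCO, 23 hr at 37 C/5% CO2, CellTiter-Fluor fluorescence.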
The target of test [4] is Nuclear receptor subfamily 1 group I member 3 (Homo sapiens) (UniProt Q14994). In words: qHTS assay to identify small molecule antagonists of the constitutive androstane receptor (CAR) signaling pathway (AID 1224838).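 Further: HepG2 cells stably expressing hCAR with CYP2B6 luciferase reporter stimulated by CITCO; nearly all actives have a fitted effect of over 40% in size.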 Further: potency means the concentration at half of the fitted maximal effect. The procedure, abridged:
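Cell line: HepG2 double-stable for hCAR and CYP2B6-2.2kb reporter. Agonist: CITCO, 50 nM final. Compounds: 15 concentrations, 24 h, 37 C. Detection: ONE-Glo luminescence.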

Test [5] shares this target. In words: qHTS assay to identify small molecule agonists of the constitutive androstane receptor (CAR) signaling pathway (AID 1224839). Further: nearly all actives have a fitted effect of over 15% in size. Further: potency means the concentration at half of the fitted maximal effect.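 On activation: HepG2 cells stably carrying human CAR and a CYP2B6 luciferase reporter.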 In outline:
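Compounds tested at 15 concentrations on HepG2 cells stably harbouring hCAR and CYP2B6-2.2kb reporter constructs, co-treated with PK11195 (0.75 uM final), 24 h at 37 C; luminescent reporter signal quantified.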

A short description of test [6]: qHTS assay to identify small molecule antagonists of the estrogen related receptor signaling pathway with the pleiotropic PPARgamma coactivator (PGC) from Tox21 10K library - cell viability counter screen (AID 1224840; active means well fitted cell-killing curve with a large enough effect in the repeat runs, not every such curve was filed as active; further: nearly all actives have a fitted effect of over 40% in size; further: potency means the concentration at half of the fitted maximal effect). The procedure, abridged:
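Following seeding of 2,000 PGC/ERR cells/well and 6 hours' incubation, test compounds were delivered in DMSO. The plates then sat 17.5 hours at 37 C before a fluorogenic live-cell protease reagent (CellTiter-Fluor) was read after 30 min.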

Test [7] is described as follows: qHTS assay to identify small molecule antagonists of the estrogen related receptor signaling pathway with the pleiotropic PPARgamma coactivator (PGC) from Tox21 10K library (AID 1224841; call rule not given here; further: actives are mostly falling curves and most rising ones were filed inactive; nearly all actives have a fitted effect of over 50% in size). The procedure, abridged: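 qHTS antagonist format: PGC/ERR cells, 2k/well, compound in DMSO by pin transfer after 6 h attachment, 18 h treatment at 37 C, One-Glo luminescence read at 30 min.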

The nature of test [8]: qHTS assay to identify small molecule agonists of the estrogen related receptor signaling pathway with the pleiotropic PPARgamma coactivator (PGC) from Tox21 10K library (AID 1224842). Further: nearly all actives have a fitted effect of over 15% in size. Further: potency means the concentration at half of the fitted maximal effect. The procedure, abridged:
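PGC/ERR reporter cell line, 2,000 cells per well, incubated 6 h at 37 C before 23 nL compound in DMSO was added. After 18 h at 37 C, One-Glo luminescence read following 30 min at room temperature.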

The target of test [9] is Thyrotropin receptor (Homo sapiens) (UniProt P16473). In words: qHTS assay to identify small molecule agonists of the thyroid stimulating hormone receptor (TSHR) signaling pathway (AID 1224843; calls by dose curve; further: nearly all actives have a fitted effect of over 45% in size). The procedure, abridged: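 Steps: seed 800 TSHR-HEK293 cells per well; add test compound and hold 30 min at ambient temperature; dispense cAMP-d2 then anti-cAMP cryptate; incubate 1 h at ambient; measure fluorescence intensity.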
Sequence of Thyrotropin receptor (Homo sapiens) (P16473 whole entry, looked up): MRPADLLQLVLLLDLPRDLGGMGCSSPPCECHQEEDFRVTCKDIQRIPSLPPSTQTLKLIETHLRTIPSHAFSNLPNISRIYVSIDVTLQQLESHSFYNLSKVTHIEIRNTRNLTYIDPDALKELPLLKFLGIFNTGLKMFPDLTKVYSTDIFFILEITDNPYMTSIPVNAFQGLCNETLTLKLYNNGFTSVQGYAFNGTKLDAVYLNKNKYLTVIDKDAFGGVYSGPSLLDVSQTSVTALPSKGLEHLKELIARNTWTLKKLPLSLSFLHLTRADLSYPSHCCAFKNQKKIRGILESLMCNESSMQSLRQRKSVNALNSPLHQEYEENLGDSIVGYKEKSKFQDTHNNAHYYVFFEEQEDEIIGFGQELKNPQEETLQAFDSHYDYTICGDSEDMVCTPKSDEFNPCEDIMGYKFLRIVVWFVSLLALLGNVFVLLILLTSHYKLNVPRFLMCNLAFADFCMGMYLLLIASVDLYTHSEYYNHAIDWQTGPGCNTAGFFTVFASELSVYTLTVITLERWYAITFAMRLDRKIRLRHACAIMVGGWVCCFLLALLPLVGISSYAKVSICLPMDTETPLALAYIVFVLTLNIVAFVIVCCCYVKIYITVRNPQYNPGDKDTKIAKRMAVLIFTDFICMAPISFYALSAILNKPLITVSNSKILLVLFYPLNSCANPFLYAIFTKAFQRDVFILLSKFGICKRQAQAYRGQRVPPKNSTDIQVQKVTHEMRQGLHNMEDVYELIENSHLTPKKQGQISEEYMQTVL

Test [10] is described as follows: qHTS assay to identify small molecule agonists of the hypoxia (HIF-1) signaling pathway - cell viability counter screen (AID 1224844; calls by dose curve; further: nearly all actives have a fitted effect of over 50% in size; further: potency means the concentration at half of the fitted maximal effect). The procedure, abridged:
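Cells (HRE-bla ME-180, 2,000 per well) sat 5 hrs at 37C, got compound for 17 hrs, were read for CCF4-AM FRET, and were finally lysed with CellTiter-Glo for a 30 min room-temperature luminescence read.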

Test [11] is described as follows: qHTS assay to identify small molecule agonists of the hypoxia (HIF-1) signaling pathway (AID 1224846; active means well fitted activation curve with a large enough effect in the signal ratio in the repeat runs, not every such curve was filed as active; the % refers to the signal ratio). In outline:
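A low-serum medium (0.5% dialyzed FBS) holding 2,000 HRE-bla ME-180 cells per well is preincubated for 5 hrs, dosed with compounds by pintool, and kept a further 17 hrs at 37C, 5% CO2 before CCF4-AM FRET detection of beta-lactamase.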

The nature of test [12]: qHTS assay to identify small molecule agonists of H2AX - cell viability counter screen (AID 1224847; calls by dose curve; further: nearly all actives have a fitted effect of over 30% in size; further: potency means the concentration at half of the fitted maximal effect; on activity change, negative = cytotoxicity: top concentration of the series differs between compounds). In outline:
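Compounds tested at 15 concentrations were incubated 3 hr at 37C with wild-type CHO-K1 cells; cellular ATP-based luminescence (CellTiter-Glo) indicated viability.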

Test [13] in a line: qHTS assay to identify small molecule antagonists of the estrogen related receptor (ERR) signaling pathway from Tox21 library (AID 1224848). Further: nearly all actives have a fitted effect of over 50% in size. Further: potency means the concentration at half of the fitted maximal effect. In outline: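 Luminescent reporter read-out (ONE-Glo) from NTP's ERR cell line after 18 h treatment at 37 C with DMSO-dissolved Tox21 compounds; cells pre-plated 6 h beforehand at 2,000 per well.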
Test [14] can be described thus: qHTS assay to identify small molecule agonists of the estrogen related receptor (ERR) signaling pathway from Tox21 library (AID 1224849; calls by dose curve; further: nearly all actives have a fitted effect of over 15% in size). Conditions: ERR reporter cell line, ONE-Glo luciferase, 18 h. In outline: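 Screening used an NTP-provided ERR luciferase cell line. Compounds in DMSO were added 6 h after seeding and left 18 h at 37 C before a 30 min ONE-Glo step and luminescence reading.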

Test [15] can be described thus: qHTS RealTime-Glo MT Cell Viability Assay in HepG2 cells - 24 hour (AID 1224867). Further: nearly all actives have a fitted effect of over 50% in size. In outline: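 Cell number in HepG2 cultures estimated from NanoLuc luminescence generated by metabolic reduction of a prosubstrate by living cells. The homogeneous, nonlytic format allowed repeated reads at 0, 8, 16, 24, 32 and 40 h of compound exposure.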
Test [16] in a line: qHTS RealTime-Glo MT Cell Viability Assay in HEK293 cells - 32 hour (AID 1224868). Further: nearly all actives have a fitted effect of over 50% in size. Further: potency means the concentration at half of the fitted maximal effect. On activity change, negative = cytotoxic: top concentration of the series differs between compounds. In outline: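 Homogeneous bioluminescent viability format in HEK293 cells (600 cells/well). Following 5 h at 37 C/5% CO2, 23 nL compound was pintooled; the signal was measured repeatedly during 40 h incubation.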
The nature of test [17]: A CellTox Green Cytotoxicity Assay to monitor cytotoxicity in HEK293 cells - 0 hour (AID 1224869). Further: nearly all actives have a fitted effect of over 50% in size. Further: potency means the concentration at half of the fitted maximal effect. In outline:
(§1)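 Fluorescence intensity, read at 0, 8, 16, 24, 32 and 40 h of compound treatment, reflected dye binding to DNA of dead HEK293 cells; compounds (23 nL, DMSO) were added 5 h after plating cells with reagent.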

Test [18] can be described thus: qHTS RealTime-Glo MT Cell Viability Assay in HepG2 cells - 40 hour (AID 1224870). Further: nearly all actives have a fitted effect of over 50% in size. Further: potency means the concentration at half of the fitted maximal effect. In outline:
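HepG2 cells (600/well) mixed with RealTime-Glo MT reagent, settled 5 h at 37 C/5% CO2 before compound addition. Nonlytic NanoLuc luminescence from viable-cell prosubstrate reduction read repeatedly during 40 h treatment at 37 C.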

Test [19] in a line: A CellTox Green Cytotoxicity Assay to monitor cytotoxicity in HEK293 cells - 40 hour (AID 1224871). Further: nearly all actives have a fitted effect of over 45% in size. Further: potency means the concentration at half of the fitted maximal effect. The procedure, abridged: as §1
A short description of test [20]: qHTS assay to identify small molecule agonists of H2AX (AID 1224845; active means well fitted activation curve with a large enough effect in the signal ratio in the repeat runs, not every such curve was filed as active; the % refers to the signal ratio). In outline: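 Wild-type CHO-K1 cells, plated overnight, exposed 3hr at 37C to 15 concentrations (0.76% DMSO final). Lysed, then HTRF anti-pH2AX (S139) cryptate and anti-H2AX-d2 antibodies, 24 hr room temperature; 665/620 nm emission read.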
On the % scale 0 is the no-effect control and ±100 the full control effect.

Sequence of Nuclear receptor subfamily 1 group I member 3 (Homo sapiens) (Q14994 whole entry, looked up): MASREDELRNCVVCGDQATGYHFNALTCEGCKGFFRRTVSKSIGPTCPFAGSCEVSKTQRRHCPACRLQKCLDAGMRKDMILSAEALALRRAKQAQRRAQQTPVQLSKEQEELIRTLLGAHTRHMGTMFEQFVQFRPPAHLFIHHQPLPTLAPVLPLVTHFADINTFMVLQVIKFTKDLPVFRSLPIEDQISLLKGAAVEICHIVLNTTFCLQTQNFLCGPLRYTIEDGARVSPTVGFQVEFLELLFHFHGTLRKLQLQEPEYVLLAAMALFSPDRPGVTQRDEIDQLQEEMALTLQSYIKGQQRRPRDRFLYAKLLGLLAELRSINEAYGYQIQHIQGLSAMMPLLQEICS

`O=C1CCCCCCCCCCCCCCCO1`: the Potency result in [1], in [2], in test [3], in test [4], in test [5] and in test [6] was “inactive” in each case. In addition, the Potency result in [7], in [8], in test [9], in test [10], in test [11] and in [12] was “inactive” in each case. Besides, the Potency entry in [13], in [15], in [16] and in test [18] was “inactive” in each case. Moreover, the activity change, positive = activation in test [14] (at 92.4 µM (top of the series)) is -5.05%. The Potency in [17] and in test [19] was 24.5 µM (active) throughout.

For `CC1(C)[C@@H](O)CC[C@]2(C)[C@H]3C(=O)C=C4[C@@H]5C[C@@](C)(C(=O)O)CC[C@]5(C)CC[C@@]4(C)[C@]3(C)CC[C@@H]12`, the Potency entry in test [1], in test [2], in [3], in test [4], in [5] and in test [6] was “inactive” throughout. The Potency result in test [7], in test [8], in test [9], in test [20], in test [13] and in test [16] was “inactive” in each case. The Potency entry in test [17], in test [18] and in test [19] was “inactive” in each case. For the same compound, in [14] (at 92.4 µM (top of the series)), the activity change, positive = activation is 3.52%.

With `COc1c(C)c2c(c(O)c1C/C=C(\C)CCC(=O)OCCN1CCOCC1)C(=O)OC2`, the Potency entry in test [1], in test [2], in test [3], in [5], in test [6] and in test [7] was “inactive” in each case. Further, the Potency entry in test [9], in test [12], in [13], in [15], in [16] and in [17] was “inactive” each time. For the same compound, the Potency entry in test [18] and in [19] was “inactive” in each case. Also, the results for the Potency in test [4] and in test [8] were 1.06 µM (active) and 0.237 µM (active), respectively. Moreover, the activity change, positive = activation in test [14] (at 42.5 µM (top of the series)) is -23.6%.

Take `C#C[C@]1(O)CC[C@H]2[C@@H]3[C@H](C)CC4=C(CCC(=O)C4)[C@H]3CC[C@@]21C`: the Potency entry in test [1], in test [2], in test [3], in test [4], in test [5] and in test [6] was “inactive” throughout. Also, the Potency entry in [8], in test [10], in [16], in [17], in test [18] and in test [19] was “inactive” in each case. The Potency in test [13] was 23.7 µM (active). Further, in test [14] (at 42.5 µM (top of the series)), the activity change, positive = activation was -32.4%.

On to `CCCCCCCCCCC[C@@H](C[C@@H]1OC(=O)[C@H]1CCCCCC)OC(=O)[C@H](CC(C)C)NC=O`, for which the Potency result in test [1], in test [2], in test [3], in test [4], in test [5] and in test [6] was “inactive” each time. The Potency result in test [9], in test [10], in test [11], in test [15], in test [17] and in test [18] was “inactive” throughout. Also, the Potency in test [16] is 9.52 µM (active).

For `O=C(O)c1cc(O)c2ccccc2c1O`, the Potency in test [1] is 31.7 µM (active); in test [2], 21.7 µM (active); in test [3], 24.3 µM (active); in [4] it was 38.6 µM (active); in [5], 1.54 µM (active); in test [6], 30.6 µM (active). For the same compound, the Potency is 11 µM (active) in test [10]; 50.5 µM (active) in test [12]; 61.1 µM (active) in test [13]; 43.6 µM (active) in [16]; 21.9 µM (active) in [18]; 19.5 µM (active) in test [19]. Further, the Potency result in test [8] and in [17] was “inactive” throughout. In test [14] (at 92.4 µM (top of the series)), the activity change, positive = activation was -58.1%.

As to `O=C(O)c1ccc2cc(C(=O)O)ccc2c1`, the Potency result in test [1], in test [2], in test [3], in test [4], in test [5] and in test [6] was “inactive” in each case. The Potency entry in [9], in test [10], in test [20], in [16], in test [17] and in test [18] was “inactive” in each case. Moreover, the Potency result in test [19] is “inactive”.

Regarding `CC(C)Cn1cnc2c(N)nc3ccccc3c21`, the activity change, negative = inhibition in test [1] was 5.54% [at 23.6 µM]. In addition, the figures for the viability change, negative = cytotoxic in [2] and in [6] were -20.4% [at 19 µM] and 16.3% [at 19 µM], respectively. Further, the activity change, negative = cytotoxicity in test [3] was -10.6% [at 19 µM]; in [10] it was 18.6% [at 15.8 µM]; in test [12], 1.2% [at 31.6 µM]; in [15], 0.631% [at 15.8 µM]. The activity, negative = inhibition in test [4] is 27.4% [at 19 µM]; in test [7] it was 23.8% [at 19 µM]. In addition, the activation in [5] is 6.88% [at 19 µM]; in test [8], 6.35% [at 19 µM]; in [9] it was 14.2% [at 19 µM]. Besides, the activation (H2AX phosphorylation) in [20] is -2.05% [at 31.6 µM]. Further, the activity change, positive = activation in test [14] (at 19 µM (top of the series)) is -11.2%. Besides, the activity change, negative = cytotoxic in [18] is 1.75% [at 15.8 µM]. Also, the cytotoxicity increase in [19] is 1.7% [at 15.8 µM].
